Assay results reported in PubChem BioAssay (NCI).
The panel holds about 83,000 compounds, 20% with a hit somewhere; the sample as a whole holds those more often.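 Single-concentration screen, 48 h exposure, 96-well plates. Endpoint: percent growth. Below 10 = active.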 Unmarked numbers belong to inactive results. Calls of active or inactive are those of the source.

tested on: OVCAR-3 ovarian; assay: NCI-60 one-dose screen, 48 h (100 = growth as untreated, 0 = no growth, -100 = all killed); conditions: 10 µM unless noted

Compound | growth
CC1(C)CC[C@]2(C(=O)O)CC[C@]3(C)C(=CC[C@@H]4[C@@]5(C)C/C(=C/c6cccnc6)[C@H](O)C(C)(C)[C@@H]5CC[C@]43C)[C@@H]2C1 | -14.6% [100 µM] (active)
CCC(Br)(CC)C(=O)c1ccc(OCC(=O)O)c(Cl)c1Cl | 116%
C#C[C@]1(O)CC[C@H]2[C@@H]3CC=C4c5nc(Nc6ccccc6[N+](=O)[O-])sc5CC[C@]4(C)[C@H]3CC[C@@]21C | 65.8%
O=C(N/N=C\c1cc(Cl)ccc1O)N/N=C/c1cc(Cl)ccc1O | 10.2%
C=C(C)[C@@H]1CC[C@]2(C(=O)NCCNCCNC(=O)OC(C)(C)C)CC[C@]3(C)[C@H](CC[C@@H]4[C@@]5(C)CCC(=O)C(C)(C)[C@@H]5CC[C@]43C)[C@@H]12 | 32.3% [100 µM]
Cc1cc(C)c(O)c(CNCCCNCc2cc(C)cc(C)c2O)c1 | 77%
O=C(Nc1ccc(C(=O)/C=C/c2ccc(N3CCOCC3)cc2)cc1)Nc1ccc([N+](=O)[O-])cc1 | 93.9%
C[C@H]1[C@H](C)CC[C@]2(C(=O)N3CCN(C)CC3)CC[C@]3(C)C(=CC[C@@H]4[C@@]5(C)C/C(=C/c6ccco6)C(=O)C(C)(C)[C@@H]5CC[C@]43C)[C@H]12 | 40.1% [100 µM]
Nc1nc(Cl)c2ncn(Cc3cc4c(cc3I)OCO4)c2n1 | 41.9%
CC1(C)OC2[C@@H](CNC(=O)NC(=O)NC(=O)CI)O[C@@H](n3cnc4c(NC(=O)Nc5ccccc5)ncnc43)[C@H]2O1 (some centres undefined) | -32.6% (active)
Fc1cc2[nH]ncc2c2c3c(c(-c4cn[nH]c4C(F)(F)F)nc12)C1CCC3C1 (centres undefined) | 10.6%
CC1Cc2c(Cl)ncnc2N(C)c2ccccc21 (centres undefined) | 10.6%
C=C(C)[C@@H]1CC[C@]2(COCCCN)CC[C@]3(C)[C@H](CC[C@@H]4[C@@](C)(CCCNCCCN)[C@H](C(=C)C)CC[C@]43C)[C@@H]12 | -53.3% [100 µM] (active)
CCCCCCSc1ncnc2nc[nH]c12 | 103%
C[C@@H]1C[C@H]2C(=O)O[C@@H](C)[C@H](NC(=O)[C@H](Cc3cc(F)cc(F)c3)NC(=O)Nc3ccc(C4CC4)cc3F)C(=O)N3CCC[C@H]3C(=O)N3CCCC[C@H]3C(=O)N[C@@H](C)C(=O)N2C1 | 5.07% (active)
O=[N+]([O-])c1ccc(O)c(-c2nc3ccccc3s2)c1 | 47.9%
COc1cc2c(cc1OC(C)=O)C(=O)CCCC2 | 114%
COc1ccc(CC(C#N)c2ccc(Cl)cc2)cc1 (centres undefined) | 77.2%
COc1ccc(N(c2nc(-c3ccc([N+](=O)[O-])cc3)cs2)C(C)C)cc1 | 81.1%
C=C(C)[C@@H]1CC[C@]2(C)[C@H](CC[C@@H]3[C@@H]([C@@](C)(O)CCC=C(C)C)CC[C@]32C)[C@@]1(C)CCC(=O)O | -70.2% [100 µM] (active)
CCOc1ccc(S(=O)(=O)Nc2ccc3c(c2)N(S(=O)(=O)CC)CCC3)cc1 | 54.3%
Cc1cnc(N)nc1OCCNC(=O)c1cccc(-c2ccc(S(=O)(=O)Nc3ccc4c(c3)N(C(=O)C3CC3)CCC4)cc2)c1 | 79.5%
Fc1cc2[nH]ncc2c2c3c(c(-c4cn[nH]c4)nc12)CCCC3 | 7.22% (active)

tested on: HS 578T breast; assay: as above; conditions: 10 µM unless noted

Compound | growth
O=C1CN(Cc2ccc(C(=O)NO)cc2)C(=O)[C@@H](Cc2ccccc2)N1 | 101%
COc1ncc(-c2ccc3nccc(C#CCCCCC(=O)NO)c3c2)cc1NS(=O)(=O)c1ccc(F)cc1F | -23.8% (active)
CC1Cc2c(Cl)ncnc2N(C)c2ccc(O)cc21 (centres undefined) | 28.8%
FC(F)(F)c1ccc2c(c1)Sc1ccccc1N2 | 85.5%
Cc1ccc2c(n1)C(=O)C(Cl)=C(Nc1ccc(N3CCN(C)CC3)cc1)C2=O | 58%
CCOc1cc(/C=N\NC(=O)N/N=C/c2ccc(O)c(OCC)c2)ccc1O | -2.98% (active)
C1=C[C@H]2O[C@@H]1c1ccc3[nH]ccc3c12 | 119%
CC1(C)CC[C@]2(C(=O)O)CC[C@]3(C)[C@H](CC[C@@H]4[C@@]5(C)CCC(=O)C(C)(C)[C@@H]5CC[C@]43C)[C@H]2[C@H]1OC(=O)C(F)(F)F | -42.1% [100 µM] (active)
[2H]C1([2H])CCN(C(=O)C2CC2)c2cc(NS(=O)(=O)c3ccc(-c4cccc(C(N)=O)c4)cc3)ccc21 | 18.7%
O=C(CCN1CCCCC1)c1ccc(Cl)cc1 | 108%
NC(=O)c1cccc(-c2ccc(S(=O)(=O)Nc3ccc4c(c3)N(C(=O)C3CC3)CCC4)cc2)c1 | 17.9%
CCOC(=O)CCC[P+](c1ccccc1)(c1ccccc1)c1ccccc1 | 92.9%
CC1(C)CC[C@]2(C(=O)O)CC[C@]3(C)C(=CC[C@@H]4[C@@]5(C)C/C(=C/c6cccnc6)[C@H](O)C(C)(C)[C@@H]5CC[C@]43C)[C@@H]2C1 | 3% [100 µM] (active)
C#C[C@]1(O)CC[C@H]2[C@@H]3CC=C4c5nc(Nc6ccccc6[N+](=O)[O-])sc5CC[C@]4(C)[C@H]3CC[C@@]21C | 21.4%
O=C(N/N=C\c1cc(Cl)ccc1O)N/N=C/c1cc(Cl)ccc1O | 34.6%
C=C(C)[C@@H]1CC[C@]2(C(=O)NCCNCCNC(=O)OC(C)(C)C)CC[C@]3(C)[C@H](CC[C@@H]4[C@@]5(C)CCC(=O)C(C)(C)[C@@H]5CC[C@]43C)[C@@H]12 | 37.8% [100 µM]

Compound | growth
O=C(Nc1ccc(C(=O)/C=C/c2ccc(N3CCOCC3)cc2)cc1)Nc1ccc([N+](=O)[O-])cc1 | 111%
C[C@H]1[C@H](C)CC[C@]2(C(=O)N3CCN(C)CC3)CC[C@]3(C)C(=CC[C@@H]4[C@@]5(C)C/C(=C/c6ccco6)C(=O)C(C)(C)[C@@H]5CC[C@]43C)[C@H]12 | 53.2% [100 µM]
Nc1nc(Cl)c2ncn(Cc3cc4c(cc3I)OCO4)c2n1 | 81.2%
CC1(C)OC2[C@@H](CNC(=O)NC(=O)NC(=O)CI)O[C@@H](n3cnc4c(NC(=O)Nc5ccccc5)ncnc43)[C@H]2O1 (some centres undefined) | 98.7%
Fc1cc2[nH]ncc2c2c3c(c(-c4cn[nH]c4C(F)(F)F)nc12)C1CCC3C1 (centres undefined) | -10.8% (active)
CC1Cc2c(Cl)ncnc2N(C)c2ccccc21 (centres undefined) | 24.6%
C=C(C)[C@@H]1CC[C@]2(COCCCN)CC[C@]3(C)[C@H](CC[C@@H]4[C@@](C)(CCCNCCCN)[C@H](C(=C)C)CC[C@]43C)[C@@H]12 | -39.2% [100 µM] (active)
CCCCCCSc1ncnc2nc[nH]c12 | 102%
C[C@@H]1C[C@H]2C(=O)O[C@@H](C)[C@H](NC(=O)[C@H](Cc3cc(F)cc(F)c3)NC(=O)Nc3ccc(C4CC4)cc3F)C(=O)N3CCC[C@H]3C(=O)N3CCCC[C@H]3C(=O)N[C@@H](C)C(=O)N2C1 | 18.1%
O=[N+]([O-])c1ccc(O)c(-c2nc3ccccc3s2)c1 | 67.3%
COc1ccc(N(c2nc(-c3ccc([N+](=O)[O-])cc3)cs2)C(C)C)cc1 | 85%
C=C(C)[C@@H]1CC[C@]2(C)[C@H](CC[C@@H]3[C@@H]([C@@](C)(O)CCC=C(C)C)CC[C@]32C)[C@@]1(C)CCC(=O)O | -16.7% [100 µM] (active)
CCOc1ccc(S(=O)(=O)Nc2ccc3c(c2)N(S(=O)(=O)CC)CCC3)cc1 | 80.7%
Cc1cnc(N)nc1OCCNC(=O)c1cccc(-c2ccc(S(=O)(=O)Nc3ccc4c(c3)N(C(=O)C3CC3)CCC4)cc2)c1 | 75.3%
Fc1cc2[nH]ncc2c2c3c(c(-c4cn[nH]c4)nc12)CCCC3 | -3.3% (active)
